# Hit rate of the full screen: of about 1,400 compounds, about 100 (7.1%) were called active. A selection follows. Entries with a potency or affinity are not part of this list. Values without a mark were called inactive. No rule for the calls is given here.
# Assay: Vero cell toxicity, dose response, cytotoxicity control, plate reader, cherry-pick samples (AID 687020);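 also: compounds incubated with cells for three days before luminescence read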
# Settings: Vero cells toxicity; series mostly up to 19.5 µM; activity change, negative = toxicity: at the top concentration
row,SMILES,"activity change, negative = toxicity [%]"
1,CCOC(=O)C1=C(CS(=O)(=O)c2ccc(C)cc2)NC(=O)NC1c1cc(OC)c(O)c(OC)c1 (stereo unspecified),-12.2
2,COc1ccccc1Cn1c(=S)[nH]c2cc(C(=O)N3CC(C)CC(C)C3)ccc2c1=O (stereo unspecified),-7.03
3,COc1ccccc1CNC(=O)CCCN1C(=O)NC2(CCCC2)C1=O,8.3
4,CCc1ccc(NC(=O)COc2ccc3c(c2)OCO3)cc1,0.187
5,CC1CCc2sc(C(=O)NN=C3CCCC3)cc2C1 (stereo unspecified),-34.2
6,COc1ccc(S(=O)(=O)N2CCC(C(=O)N[C@H](C(=O)NCc3ccccc3)C(C)C)CC2)cc1,-4.44
7,CC(C)c1ccc(NC(=O)[C@H](NC(=O)[C@@H]2Cc3ccccc3CN2)c2ccccc2)cc1,-3.41
8,COc1ccc(NC(=O)Nc2cccc3c2O[C@H](CN(C)C(=O)NC2CCCCC2)[C@H](C)CN([C@@H](C)CO)C3=O)cc1,-6.07
9,CCCNC(=O)N1[C@H](CO)[C@H](c2ccccc2)[C@@H]1CNC(=O)c1ccc(F)cc1,-4.36
10,COc1ccc(S(=O)(=O)N2CCCCCC2)cc1NC(=O)Cc1cccc(C(F)(F)F)c1,-24.1
11,O=C(C1CC1)N1[C@@H](CO)[C@@H]2c3ccccc3NC[C@@H]21,5.51
12,C[C@H](NC(=O)[C@H]1N[C@H]2c3ccc(-c4cccnc4)c(=O)n3C[C@H]2[C@@H]1CO)c1ccccc1,-3.63
13,O=C(NCc1ccccc1F)[C@H]1N[C@H]2c3ccc(-c4ccccc4F)c(=O)n3C[C@H]2[C@@H]1CO,-1.53
14,NC(=O)c1ccccc1NC(=O)COC(=O)C1(c2ccccc2)CC1,-17.5
15,CSCCC(NC(=O)COc1ccccc1)C(=O)OCCOc1ccc(C)cc1 (stereo unspecified),6.81
16,COc1cc(OC)cc(C(=O)Nc2ccc(N3CCN(C(=O)c4cccs4)CC3)cc2)c1,-4.09
17,Cc1cccc(OCC(=O)Nc2ccc(N3CCN(C(=O)c4ccccc4)CC3)cc2)c1C,10.4
18,C/C(CC(=O)Nc1ccc(Cl)c(Cl)c1)=N\NC(=O)Cc1ccccc1,-7.86
19,COc1ccc(S(=O)(=O)Nc2cccc3c2O[C@@H](CN(C)S(C)(=O)=O)[C@@H](C)CN([C@@H](C)CO)C3=O)cc1,0.077
20,CCC(C)c1ccc(NC(=O)NCCN2CCCCC2)cc1 (stereo unspecified),1.83
21,OC(CSc1nnnn1-c1ccccc1)Cn1c2ccccc2c2ccccc21 (stereo unspecified),-0.493
22,C[C@@H]1CCCCO[C@H](CN(C)S(=O)(=O)c2ccccc2)[C@@H](C)CN([C@@H](C)CO)C(=O)c2cc(NC(=O)c3ccncc3)ccc2O1,-4.56
23,CCC(N=c1cc(-c2ccc(OC)c(OC)c2)oc2ccc(C)cc12)C(=O)O (stereo unspecified),-4.53

row,SMILES,"activity change, negative = toxicity [%]"
1,CN(C)S(=O)(=O)N1CCC(Oc2ccc(C(=O)N3CCCCCCC3)cc2)CC1,-12.7
2,O=C(NCC1CC1)c1onc(CSc2ccc(F)c(F)c2)c1C(=O)NCC1CC1,-19.6
3,O=C(O)CCCCCCCCc1cn(CCc2c[nH]c3ccccc23)nn1,-16.8
4,COc1ccc(CC(=O)NC2CCCCCC2)c(OC)c1,1.36
5,COc1ccc(S(=O)(=O)N2CCN(CC(=O)NC3CC3)CC2)cc1,-3.01
6,CC12CCC(=O)N1C(C(=O)Nc1nc(-c3ccccc3)cs1)CS2 (stereo unspecified),-7.4
7,C[C@@H]1CCCCO[C@H](CN(C)S(C)(=O)=O)[C@@H](C)CN([C@H](C)CO)C(=O)c2cc(NC(=O)CCC(F)(F)F)ccc2O1,1.17
8,O=C(Cn1cnc2c(NCc3ccccc3)ncnc21)NCC1CCCO1 (stereo unspecified),-2.83
9,CCCN1Cc2cccc(C(=O)Nc3ccc4c(c3)OCCO4)c2C1=O,3.48
10,Cn1cc([C@]2(O)C(=O)Nc3ccccc32)c2ccccc21,-7.51
11,CN1c2ccc(Br)cc2[C@@H]2[C@@H](CCN2S(=O)(=O)c2ccccc2)[C@H]1CO,0.13
12,CCN(CC(=O)Nc1c(F)cccc1F)C(=O)C1CCN(S(=O)(=O)c2ccc(F)cc2)CC1,2.85
13,Cc1ccccc1NS(=O)(=O)c1ccc(S(=O)(=O)N2CCCC2)cc1,-42.1
14,C/C=C/c1ccc([C@H]2[C@@H](CO)N(C(=O)C3CCC3)[C@@H]2CNC(=O)NC(C)C)cc1,-1.67
15,CC(O)(c1cccc(F)c1)c1nc(/C=C/c2ccccc2)cs1 (stereo unspecified),-3.32
16,CC(OC(=O)c1ccc(O)cc1)C(=O)Nc1nc(-c2ccccc2)cs1 (stereo unspecified),-36.7
17,COc1ccc(-c2csc(C(O)c3cccc(OC)c3)n2)cc1 (stereo unspecified),-25.3
18,N#Cc1cccc(-c2ccc(C3[C@@H]4CN(C(=O)c5cccnc5)C[C@H]3N4)cc2)c1 (stereo partly specified),-6.05
19,C[C@H](CO)N1C[C@H](C)[C@H](CN(C)C(=O)NC2CCCCC2)Oc2ccc(NC(=O)Cn3cnnn3)cc2C1=O,2.13
20,O=C(C1CCCCC1)N1C[C@H](O)[C@@H](n2cc(C3CC3)nn2)C[C@@H]1c1ccccc1,-17.1
21,CCCCCC(=O)N1C[C@@H](O)[C@H](n2cc(COC(=O)c3ccccc3)nn2)C[C@@H]1c1ccc(C)cc1,-7.23
22,CCc1c(C2CC2)ncn1Cc1cccc(-c2ccccc2)c1,5.16
23,FC(F)(F)c1nc2ccccc2n1CCNc1nc(CN2CCCCC2)cs1,-32.6
